# BoNT-A LC inh2: blocks Botulinum neurotoxin A light chain protease; multiplex microsphere protease substrate cleavage, flow cytometry; inhibition, % at 10 µM; 360,000 tested, 0.17% active; also: plate controls were buffer without enzyme for full effect and enzyme alone for no effect
# Anthrax LF prot: inhibitors of Bacillus anthracis lethal factor protease. P15917. multiplex microsphere protease cleavage assay, LF. inhibition, % at 10 µM. 360,000 tested, 0.12% active. AID 588501; also: plate controls were buffer without enzyme for full effect and enzyme alone for no effect
# MazF activator: activators of E. coli MazEF toxin-antitoxin RNase; P0AE70; FAM/BHQ RNA-DNA oligo cleavage fluorescence, 5 h; activation, % at 20 µM; 350,000 tested, 0.32% active; in the data active = activation above about 50%
# BH1578 lux ind: quorum light induction in luxS cqsA deficient V. cholerae | V. cholerae BH1578 lux reporter, luminescence, 6 h | activation, % at 18.7 µM | 350,000 tested, 0.16% active | AID 588436; in the data active = activation mostly above about 9.7%, no sharp cut-off; inconclusive = no clear call, values can overlap the other calls; inactive = mostly below about 3.7%
# BoNT-F LC inh: blocks Botulinum neurotoxin F light chain protease; Multiplex microsphere protease cleavage assay, flow cytometry; inhibition, % at 10 µM; 360,000 tested, 0.22% active; in the data active = inhibition above about 35%, passing the limit was not always enough; inconclusive = no clear call, values can overlap the other calls; also: plate controls were buffer without enzyme for full effect and enzyme alone for no effect
# Autofluor counter: compound fluorescence in toxin protease inhibitor counterscreen; compound autofluorescence counterscreen, microsphere flow cytometry; hits give high values; AID 624483; fluorescence intensity (test concentration not listed); 360,000 tested, 3.1% active; in the data active = fluorescence intensity above about 16000; inconclusive = no clear call, values can overlap the other calls
# * = called active by the depositor; i = inactive; u = inconclusive; x = no result given. Rows were chosen to be rich in hits. Some 3.9% of all compounds tested hit in one or more screens of this group. Rule as the data show it, unless noted: active = inhibition above about 30%; inconclusive = no clear call, values can overlap the other calls; inactive = below that.
SMILES,BoNT-A LC inh2,Anthrax LF prot,MazF activator,BH1578 lux ind,BoNT-F LC inh,Autofluor counter
c1ccc2c(COn3nnc4ccccc43)cccc2c1,2,1,-10,-2,0,21859*
COCC(COS(N)(=O)=O)Cc1ccccc1 (stereo not given),0,8,0,5,9,3762
CN(C)CC(=O)c1ccc(-c2ccccc2)cc1,1,1,1,0,2,20222*
C[C@H]1CCCCO[C@H](CN(C)Cc2ccc(C(=O)O)cc2)[C@@H](C)CN([C@@H](C)CO)C(=O)c2cc(NS(=O)(=O)c3cn(C)cn3)ccc2O1,0,2,6,i,0,3841
NS(=O)(=O)c1cccc(NC(=O)Cn2cnc3ccccc3c2=O)c1,3,-4,0,-1,2,20676*
O=C(CSc1nnc(CN2CCOCC2)n1-c1ccccc1)N1CCc2ccccc21,1,1,1,0,-1,8147
CC1(C)OC(=O)C(=CNc2ccccc2)C(=O)O1,6,3,14,i,4,18882*
COC(=O)Cn1cnc2ccccc2c1=O,0,3,2,i,-2,2392
O=C(/C=C/c1ccco1)NCC1COc2ccccc2O1 (stereo not given),0,29,6,0,u,u
O=C(CSc1ccccc1F)NNC(=O)c1ccncc1,0,-4,6,i,-7,3623
Cc1c(C(=O)NCc2ccc3c(c2)OCCO3)sc(=O)n1Cc1ccc(S(=O)(=O)N(C)C)cc1,0,1,x,0,-4,5599
Cc1ccc(C)c(NC(=O)CCN2C(=O)c3ccccc3C2=O)c1,-2,9,3,-2,-10,3601
CCC(C)NC(=O)CSc1nc2ccccc2c(=O)n1CCCC(=O)NCC1CCCO1 (stereo not given),u,-2,0,-1,-2,22505*
COc1ccc(OC)c(C2=NOC(C(=O)N3CCC4(CC3)OCCO4)C2)c1 (stereo not given),-1,-3,-4,-2,-4,11170
COCCOC(=O)c1c(N)n(Cc2ccccc2)c2nc3ccccc3nc12,4,0,4,i,u,4009
CC(=Nc1ccc2c(c1)CCC2)c1c(O)n(C2CCCCC2)c(=O)[nH]c1=O,1,-4,-22,11,3,15927
CC(C)(C)OC(=O)C[C@H]1C/C=C\C[C@@H](CC(=O)NCCO)C(=O)NCCOC1=O,0,1,9,-1,-1,3676
CC1CC(=O)C2=C(C1)OC(N)=C(C#N)C2c1coc2ccccc2c1=O (stereo not given),1,-7,85*,-1,-2,9395
CNc1ccc(Br)cc(C(=O)/C=C/c2ccc(OC)cc2OC)c1=O,23,14,-1,0,-11,9593
N#Cc1ccccc1OCC(=O)OCC(=O)Nc1ccc2c(c1)OCO2,3,-1,-4,i,4,6411
COc1ccc(NCC(=O)Nc2ccccc2C#N)cc1Cl,2,-8,9,i,5,21530*
COc1cc2cc(CN(CCO)S(=O)(=O)c3ccccc3Cl)c(=O)[nH]c2cc1OC,u,-2,1,i,-2,16702*
CN(CC(=O)O/N=C(\N)c1cccc([N+](=O)[O-])c1)S(=O)(=O)c1ccccc1,-5,-1,1,-2,-7,17118*
Cc1cccc(C(=O)OCc2cc3ccccc3[nH]c2=O)c1,x,x,77*,-1,x,x
O=C(CSc1nnc(Cc2cccs2)n1CCc1ccccc1)N1CCCc2ccccc21,0,-2,2,1,1,23460*
Cc1nc2cc(-c3ccc(Cl)cc3)nn2c(C)c1CCC(=O)NCc1ccco1,-1,0,-3,0,-18,5867
CCC(=O)Nc1nnc(S(=O)(=O)N(CC)c2ccc(Cl)cc2)s1,-2,3,13,-1,0,4343
Cc1c(C(=O)Nc2ccccc2)sc2nc(-c3ccccc3)cn12,-1,-2,-13,i,-1,23471*
Cc1ccc(NC(=O)CC2S/C(=N/N=C/C=C/c3ccccc3)NC2=O)cc1Cl (stereo not given),1,2,55*,0,11,2012
